# Reference: PubChem BioAssay AID641 (Vanderbilt High Throughput Screening Facility, 2007)
# About 3,400 (5.9%) of roughly 58,000 compounds were called active. The entries come from a sample that favours actives as a whole. A number with no mark means an inactive call.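 How the source made its calls: active means luminescence count or its row- and column-corrected plate score outside the 99.7% band of the plate's sample wells, on either side; inactive means the rest.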
# Biological target: D(1A) dopamine receptor (Homo sapiens) (UniProt P21728)
# Sequence (P21728 whole entry, looked up): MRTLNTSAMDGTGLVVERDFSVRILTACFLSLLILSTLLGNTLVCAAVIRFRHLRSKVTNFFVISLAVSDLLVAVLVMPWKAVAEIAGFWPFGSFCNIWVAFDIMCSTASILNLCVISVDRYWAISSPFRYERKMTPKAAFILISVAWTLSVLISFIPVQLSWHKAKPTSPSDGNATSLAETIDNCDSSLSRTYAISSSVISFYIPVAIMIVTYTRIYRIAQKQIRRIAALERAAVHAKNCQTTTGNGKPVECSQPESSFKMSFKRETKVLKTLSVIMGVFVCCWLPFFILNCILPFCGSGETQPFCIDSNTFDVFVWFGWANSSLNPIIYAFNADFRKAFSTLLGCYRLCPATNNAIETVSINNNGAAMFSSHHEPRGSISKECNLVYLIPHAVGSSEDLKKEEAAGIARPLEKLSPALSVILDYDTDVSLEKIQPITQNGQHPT
# Assay: D1 CRE-luciferase signal change, two-sided – cell-based, HEK293 D1, dopamine EC30, D1 allosteric modulator project, primary screen (AID 641)
# Settings: dopamine EC30 potentiation, at 10 µM, actives deviate in either direction
row,Compound,B-score
1,Fc1ccc(-c2nnc3sc(-c4ccc5c(c4)OCO5)nn23)cc1,0.575
2,O=C(O)c1cc(S(=O)(=O)N2CCCCCC2)c(Cl)cc1Cl,-0.949
3,Cc1cccc(-n2ncc3c(N4CCc5ccccc54)ncnc32)c1,-0.748
4,CCc1nc(C)cn1S(=O)(=O)c1cc(OC)c(C)cc1C,-0.851
5,COCCNc1nc(-n2nc(C)cc2C)nc2sc3c(c12)CCCC3,0.116
6,CCOc1cc(N2CCOCC2)c(OCC)cc1NC(=O)COc1cccc2cccnc12,-6.32 (active)
7,Cc1ccc(S(=O)(=O)Nc2ccccc2CNc2c(C)n(C)n(-c3ccccc3)c2=O)cc1,1.04
8,COC(=O)c1sc(NC(=O)c2ccc(OC)cc2OC)nc1C,-2.64 (active)
9,COc1ccc(-n2c(SC)nc(O)cc2=O)cc1,0.0194
10,COc1ccc(CCNC(=O)CSc2nc(C)nc3c2oc2ccccc23)cc1OC,1.41
11,O=C(CCN1C(=O)COc2ccccc21)NCCCN1CCN(c2ccc(F)cc2)CC1,-2.68 (active)
12,O=C(Cn1cnc2c(cnn2-c2ccc(F)cc2)c1=O)NCCc1ccccc1,-0.343
13,CCOC(=O)c1[nH]c2c(c1C)C(=O)CC(c1ccc(N(C)C)cc1)C2 (stereo not given),-1.04
14,CCn1c2c(c3ccc(OC)cc31)CCCC2=O,0.923
15,CC(Nc1nc(N2CCCC2)nc2ccccc12)c1ccccc1 (stereo not given),-4.18 (active)
16,CCn1ncc(C2=NOC(C(=O)Nc3ccccc3C(=O)OC)C2)c1C (stereo not given),13.2 (active)
17,CC(=O)NC(C)(C)C1CC=C(C)/C(=N\O)C1 (stereo not given),0.674
18,CN1CCN(c2nc3c(c(=O)[nH]c(=O)n3C)n2Cc2cccc3ccccc23)CC1,-2.28
19,CC(C)(C)Nc1c(N)c(=O)oc2ccccc12,-1.25
20,CCCSc1nc2c(c(=O)n(C)c(=O)n2C)n1Cc1ccc(C)cc1,1.94
21,O=C(CN1C(=O)CSc2ncccc21)N1CCOCC1,-0.0289
22,COC(=O)c1ccccc1NC(=O)CSc1ccccn1,3.05
23,CC(C)(C)Oc1ncc(Br)c(OC(C)(C)C)n1,0.0357
24,CCc1nnc(NC(=O)CSc2nnc(-c3ccncc3)n2Cc2ccccc2)s1,-0.0482
25,CCOc1cc(C(=O)N2CCc3cc(OC)c(OC)cc3C2)ccc1OC(F)F,15.1 (active)
26,CCOc1ccc2c(c1)cc(CN(C(=O)CC)C1CCCCC1)c1nnnn12,12.6 (active)
27,CCOC(=O)c1cc2n(c1C)-c1ccccc1C2=O,4.61 (active)

row,Compound,B-score
1,O=C1Nc2c(Br)cc(Br)cc2C1(O)N1CCOCC1 (stereo not given),0.955
2,c1nc(COc2nsnc2N2CCOCC2)cs1,1.59
3,Cc1ccc(S(=O)(=O)NCc2nc3ccccc3c(=O)n2N)cc1,-0.0901
4,COc1cccc(N2CC(C(=O)Nc3c(C)cccc3C)CC2=O)c1 (stereo not given),0.869
5,CC(=O)Nc1ccc(S(=O)(=O)N2CCC(N(C)CCC(C)C)CC2)cc1,-0.0927
6,Cn1c(=O)c2c(nc(CN3CCOCC3)n2Cc2ccccc2)n(C)c1=O,-0.887
7,O=C(CSc1nc2ncccc2[nH]1)Nc1ccc2c(c1)OCCO2,0.287
8,Cc1cccn2c(=O)c3cc(C(=O)NCc4ccccn4)n(C)c3nc12,0.762
9,CCc1nnc(NC(=O)c2cccs2)s1,-1.13
10,N#Cc1nc(Cc2cccc3ccccc23)oc1NCc1ccc2c(c1)OCO2,-0.388
11,O=S(=O)(c1cccs1)N1CCN(Cc2ccccc2)CC1,0.549
12,COc1cc(-n2c(C)nc3cc(C(=O)NCc4ccco4)ccc32)cc(OC)c1OC,0.213
13,O=S(N1CCCCCC1)C12CC3CC(CC(C3)C1)C2 (stereo not given),-1.48
14,COc1ccc(-c2nn3c(-c4ccccc4)nnc3s2)cc1OC,8.24 (active)
15,C/C(Cl)=C\Cn1c(Nc2cccc(C)c2)nc2c1c(=O)n(C)c(=O)n2C,13.2 (active)
16,Cc1cc(C)n(-c2ccc(Cl)c(C(=O)O)n2)n1,-0.569
17,CCOc1ccc(N2C(=O)CC(N(O)c3ccccc3)C2=O)cc1 (stereo not given),0.305
18,CCOc1ccc(-c2nnc3ccc(SC)nn23)cc1,-4.57 (active)
19,CCOC(=O)[C@H]1CCC[C@@H](NS(=O)(=O)c2ccc(NC(C)=O)cc2)C1,-0.0967
20,CCOc1cc(CN2CCN(C(=O)CC(C)C)CC2)ccc1OC,0.0601
21,CCc1ccc(N(CC)c2ncnc3nc[nH]c23)cc1,-4
22,OC(COc1cccc2ccccc12)CN1CCN(c2ccccn2)CC1 (stereo not given),-4.42 (active)
23,Cc1cc(C)c2c(n1)nn1c(N3CCN(c4cccc(Cl)c4)CC3)cc(C)nc21,-0.0327
24,COc1cccc(CNC(=O)C2CCN(S(=O)(=O)c3cccc4cccnc34)CC2)c1,0.421
25,COC(=O)c1ccc(/C=N\n2c(C)nnc2C)cc1,-1.78
26,CC1CCN(c2oc(-c3ccccc3F)nc2C#N)CC1,8.13 (active)
27,CCCS(=O)(=O)N1CCC(C(=O)NCCCN(C)Cc2ccccc2)CC1,-0.981

row,Compound,B-score
1,O=C(O)[C@@H]1CCCN1c1ncnc2sc3c(c12)CCC3,-0.0144
2,CCn1cc(C(=O)N2CC=C(c3ccccc3)CC2)c(=O)c2ccc(C)nc21,1.17
3,CCC(Sc1nncn1C)C(=O)Nc1nnc(-c2ccc(Cl)cc2)s1 (stereo not given),0.176
4,O=C(c1ccco1)N(Cc1nc2ccccc2c(=O)[nH]1)C1CCCC1,-0.0551
5,O=C(O)COc1nsnc1N1CCOCC1,0.787
6,COc1ccc(CCNS(=O)(=O)c2ccc(F)cc2)cc1OC,3.09
7,CS(=O)(=O)N(C(=O)NC(=O)NC1CCS(=O)(=O)C1)C1CCCCC1 (stereo not given),-3.24 (active)
8,Cc1ccc(-c2noc(CCC(N)=O)n2)cc1,-0.953
9,COc1ccc(OC)c2c1sc(=NC(=O)CN1C(=O)CCC1=O)n2C,2.86
10,Cc1cccc(N2CCN(Cc3c(C)n(C)n(-c4ccccc4)c3=O)CC2)c1C,-0.359
11,O=S(=O)(NCCNS(=O)(=O)c1ccccc1)c1ccccc1,0.231
12,c1nnc2c3c4c(sc3ncn12)CCC4,0.277
13,CC1(C)CC(=O)C(C=NCc2cccnc2)=C(O)C1,1.34
14,O=C(NC1CCCCC1)C1CCCN(S(=O)(=O)c2cccs2)C1 (stereo not given),0.0829
15,O=C(c1ccc2c(c1)OCCO2)C1CCN(S(=O)(=O)c2cccc(F)c2)CC1,0.0652
16,CC1(C)CC(=O)C=C(NC2CC(C)(C)NC(C)(C)C2)C1,-0.998
17,c1ccc2[nH]c(-c3nc4ccccc4[nH]3)nc2c1,-2.93 (active)
18,COc1cccc(NC(=O)Nc2nnc(N3CCCCC3C)s2)c1 (stereo not given),-0.931
19,COc1ccc(-n2nnc3c(=O)n(CC(=O)N4CCC(Cc5ccccc5)CC4)cnc32)cc1,-0.0249
20,Cc1cc(C(=O)COC(=O)c2cccs2)c(C)n1-c1c(C)n(C)n(-c2ccccc2)c1=O,-1.48
21,CN1c2ccccc2-c2nc3ccccc3n2C1c1ccco1 (stereo not given),-2.57
22,COc1ccc(N2C(=O)C3CCCN3C2c2cc(OC)c(OC)cc2OC)cc1 (stereo not given),0.17
23,CC(=O)Nc1cccc(Oc2cc(C#N)c(C#N)cc2N2CCOCC2)c1,10.6 (active)
24,Cc1cc(C(=O)O)c(S(C)(=O)=O)s1,0.833
25,N#C/C(=C1\CCCN1)c1nc(-c2ccccc2)cs1,-1.24
26,CCCCSc1nc2c(c(=O)n1CC)SC(C)C2 (stereo not given),9.06 (active)
